# Source: PubChem BioAssay
# Unmarked numbers belong to inactive results. No rule for the calls is given here. Where a SMILES comes first, the peptide text is derived from it. The star is where a group is joined. Boc = CC(C)(C)OC(=O)*
# Target: Pantothenate synthetase (Mycobacterium tuberculosis (strain ATCC 25618 / H37Rv)) (UniProt P9WIL5)
# Assay: Coupled enzyme confirmation of inhibitors against recombinant Mtb PanC (AID 375);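 also: 0% = full reaction with vehicle and 100% = no enzyme background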
# Details: coupled enzyme assay; at 10 µM, stronger effect = higher value
# Pantothenate synthetase (Mycobacterium tuberculosis (strain ATCC 25618 / H37Rv)), sequence (P9WIL5 whole entry, looked up): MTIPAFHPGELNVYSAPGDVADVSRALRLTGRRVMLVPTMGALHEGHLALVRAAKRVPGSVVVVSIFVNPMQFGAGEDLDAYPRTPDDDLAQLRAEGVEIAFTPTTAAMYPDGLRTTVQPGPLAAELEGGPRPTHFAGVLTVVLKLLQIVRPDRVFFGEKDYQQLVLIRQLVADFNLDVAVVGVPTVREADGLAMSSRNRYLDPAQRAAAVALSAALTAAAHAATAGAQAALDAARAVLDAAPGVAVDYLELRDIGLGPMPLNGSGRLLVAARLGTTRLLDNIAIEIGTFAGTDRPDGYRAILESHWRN
row,SMILES,inhibition
1,CCn1c(CCNC(=O)c2ccc(OC)c(OC)c2)nc2ccccc21,3%
2,O=C(CN(Cc1cccs1)C(=O)CNS(=O)(=O)c1ccccc1)NCc1ccco1,3%
3,CC(=O)NC(C)C(=O)OCC(=O)Nc1ccc(Br)cc1 (stereo not given),0%
4,Cc1cncn1CCc1nc2c3ccccc3nc(=S)n2[nH]1,7%
5,CC(NC(=O)OC(C)(C)C)C(=O)N1CCCC1C(=O)NC(Cc1ccccc1)C(N)=O (stereo not drawn) (Boc-Ala-Pro-Phe-NH2; configuration not given here),7%
6,O=C(CCNS(=O)(=O)c1cccc2nsnc12)NCc1cccs1,1%
7,CCOC(=O)COc1ccc(C2NC(C(=O)O)CS2)cc1 (stereo not given),0%
8,COc1cccc(Oc2ccc(N)cn2)c1,0%
9,O=C(O)C1CC=CCC1C(=O)Nc1ccc(S(=O)(=O)N2CCCc3ccccc32)cc1 (stereo not given),0%
10,Cc1ccc(-c2noc(COc3ccccc3C)n2)cc1,0%
11,Cn1c(=O)c2c(nc(N3CCN(c4ccccc4)CC3)n2CCCc2ccccc2)n(C)c1=O,0%
12,CCOCCn1cnc2sc(C(=O)NCC(=O)OCC)c(C)c2c1=O,10%
13,COc1ccc(OC)c(-n2nnnc2SCC(=O)NCc2ccc3c(c2)OCO3)c1,0%
14,CC1(C)Cc2c(sc3c2c(=N)n(Cc2ccco2)c(=O)n3Cc2ccccc2)CO1,0%
15,CC(C)COc1ccc(-c2nnn(CC(=O)N3CCCC3)n2)cc1,0%
16,CCN(CCCNC(=O)c1cn(CC)c2ccc(S(=O)(=O)N(C)C)cc2c1=O)c1cccc(C)c1,7%
17,O=C(CN1CCC(n2nnc3ccccc32)CC1)Nc1ccc2c(c1)CCC2,0%
18,COc1ccccc1-n1cnc2cc(NS(=O)(=O)c3ccccc3)ccc21,0%
19,CC1CCN(C(=O)c2ccc(C(=O)N3CCC(C)CC3)cc2)CC1,0%
20,Cc1cnc(C(=O)Nc2nnc(C(C)C)s2)cn1,0%

row,SMILES,inhibition
1,COc1ccccc1N1CCN(C(=O)C(Cc2ccccc2)NC(=O)C2CCCCC2)CC1 (stereo not given),5%
2,CC(OC1=CC(=O)CCC1)C(=O)c1ccccc1 (stereo not given),2%
3,CC(=O)N1CCN(Cc2ccc(Br)s2)CC1,0%
4,O=c1oc2cc(O)ccc2c2oc3cc(O)ccc3c12,7%
5,Cc1cc(C(F)(F)F)c2c(C)nn(CCc3nn[nH]n3)c2n1,0%
6,Cc1cccc(C2c3c(n(C)c(=O)n(C)c3=O)N=C3c4ccccc4C(=O)C32)c1 (stereo not given),7%
7,CCOC(=O)N1CCC(NC(=O)CCc2c(C)nc3c(c(C)nn3C(C)(C)C)c2C)CC1,7%
8,CCOC(=O)C1=C(NC#N)OC(C)=C(C)C1c1ccc(O)cc1 (stereo not given),0%
9,O=C1c2ccccc2C(O)(Cc2ccccc2)N1Cc1ccco1 (stereo not given),2%
10,O=C(CCn1c(=S)[nH]c2ccccc2c1=O)NCC1CCCO1 (stereo not given),4%
11,Cc1cc(N2C(=O)C(O)=C(C(=O)c3ccc(C)o3)C2c2cccs2)no1 (stereo not given),0%
12,CC(=O)Nc1ccc(NS(=O)(=O)c2ccc(Cl)c(C(=O)O)c2)cc1,1%
13,Cc1ccc(-c2nc(N)n(C(=O)c3cccnc3)n2)cc1,0%
14,CCC(CC)C1C(C#N)=C(N)Oc2n[nH]c(C)c21 (stereo not given),0%
15,COc1ccc(NC(=O)CCNC(=O)Cn2ccc3ccccc3c2=O)c(OC)c1,0%
16,COc1ccc(NC(=O)N2CCC(c3nc(-c4cccs4)no3)CC2)cc1,0%
17,COc1ccc(-c2nc(CSCC(=O)N3CCN(c4cccc(C)c4)C(C)C3)c(C)o2)cc1OC (stereo not given),0%
18,O=S(=O)(c1cccc2cnccc12)N1CCCNCC1,3%
19,COc1ccc(N2CCN(C(=O)CSc3ccccc3N)CC2)cc1,0%
20,CCOC(=O)CSc1nnc(NC(=O)c2cccc(S(=O)(=O)N3CCCCC3)c2)s1,5%
